Fam108B inh – mouse Fam108B serine hydrolase inhibitors, primary screen, counter-screen for RBBP9 inhibitor project, biochemical, fluorescence polarization | recombinant Fam108B, FP-Rh probe fluorescence polarization | inhibition, % at 9.51 µM | actives 0.33% (n = 300,000);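 active = inhibition above the screen mean inhibition plus 3 SD, computed separately per campaign, cut at about 18% in these data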;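 also: inhibitors lower polarization as less probe binds the enzyme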
GSTO1 inh – inhibitors of recombinant GSTO1, primary screen, counter-screen for RBBP9 inhibitor project, biochemical, fluorescence polarization | activity-based probe fluorescence polarization | actives 1.1% (n = 300,000) | inhibition, % at 5.96 µM;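 active = inhibition above the campaign mean inhibition plus 3 SD, cut at about 35% in these data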;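 also: 0% = GSTO1-1 with DMSO and 100% = wells lacking GSTO1-1 enzyme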
Target sequence (P78417 whole entry, looked up): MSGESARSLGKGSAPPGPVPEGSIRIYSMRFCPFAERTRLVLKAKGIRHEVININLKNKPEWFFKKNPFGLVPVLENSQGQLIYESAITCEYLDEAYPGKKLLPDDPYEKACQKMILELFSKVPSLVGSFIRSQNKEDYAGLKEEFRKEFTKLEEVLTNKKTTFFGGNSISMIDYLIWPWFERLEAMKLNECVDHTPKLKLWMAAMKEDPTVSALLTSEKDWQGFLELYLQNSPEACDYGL
PAD4 inh – human PAD4 inhibitors, primary screen, biochemical, fluorescence polarization, 1536-well format. Protein-arginine deiminase type-4 (Homo sapiens), Q9UM07. recombinant PAD4, RCA probe fluorescence polarization. inhibition, % at 6.36 µM. actives 0.41% (n = 330,000);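 active = percent inhibition above a cutoff equal to the mean of all tested compounds plus 3 SD, cut at about 15% in these data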;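 also: 0% = PAD4 with RCA probe and DMSO and 100% = probe without PAD4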
LYPLA1 counter – LYPLA1 inhibitors, primary screen, counter-screen for PME1 inhibitor project, biochemical, fluorescence polarization, FP-Rh probe ABPP; inhibition, % at 5.9 µM; AID 2174, 2009; recombinant LYPLA1; actives 0.16% (n = 320,000);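 active = inhibition above the mean of all tested compounds plus 3 SD, set per campaign, cut at about 14% in these data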;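 also: inhibitors block serine hydrolase probe labeling of LYPLA1 so polarization falls; 0% = enzyme with DMSO and 100% = wells lacking LYPLA1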
Target sequence (O75608 whole entry, looked up): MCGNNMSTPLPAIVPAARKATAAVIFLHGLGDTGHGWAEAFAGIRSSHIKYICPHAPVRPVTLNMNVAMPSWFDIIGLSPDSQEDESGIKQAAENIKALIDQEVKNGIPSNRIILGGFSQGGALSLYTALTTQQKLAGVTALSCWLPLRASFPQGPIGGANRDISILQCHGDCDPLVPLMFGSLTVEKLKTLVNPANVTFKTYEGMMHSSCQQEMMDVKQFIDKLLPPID
LYPLA2 inh – LYPLA2 inhibitors, primary screen, counter-screen for PME1 inhibitor project, biochemical, fluorescence polarization, FP-Rh probe ABPP | Acyl-protein thioesterase 2 (Homo sapiens), O95372 | recombinant LYPLA2 | inhibition, % at 5.9 µM | actives 0.38% (n = 320,000) | AID 2177, 2009;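 active = inhibition above the screen-wide mean plus 3 SD, limit set per campaign, cut at about 26% in these data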;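 also: 0% = LYPLA2 with DMSO and 100% = wells lacking LYPLA2 enzyme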
PME-1 primary – PME-1 inhibitors via competitive probe labeling, primary screen, biochemical, fluorescence polarization, FP-Rh probe, HTS. actives 0.53% (n = 320,000). Protein phosphatase methylesterase 1 (Homo sapiens), Q9Y570. recombinant PME-1. inhibition, % at 5.9 µM. AID 2130, 2009;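 active = inhibition above the campaign mean of all compounds plus 3 SD, cut at about 26% in these data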;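 also: competitive labeling of PME-1 active site by serine hydrolase directed probe; 0% = PME-1 with DMSO and 100% = wells lacking PME-1 enzyme; inhibitors block probe labeling so polarization falls and inhibition rises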
LYPLA1 confirm – LYPLA1 inhibitors, retest, confirmation, counter-screen for PME1 inhibitor project, biochemical, fluorescence polarization, FP-Rh probe ABPP; shares compounds with LYPLA1 counter; recombinant LYPLA1; inhibition, % at 5.9 µM; actives 69% (n = 480); AID 2233, 2010;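 active = mean inhibition across replicates above the hit cutoff set in the primary screen, cut at about 15% in these data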;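 also: loss of FP-Rh probe labeling of LYPLA1 seen as lower polarization; 0% = LYPLA1 with DMSO and 100% = wells lacking LYPLA1 enzyme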
LYPLA2 conf – LYPLA2 inhibitors, retest, confirmation, counter-screen for PME1 inhibitor project, biochemical, fluorescence polarization, FP-Rh probe ABPP | shares compounds with LYPLA2 inh | recombinant LYPLA2 | inhibition, % at 5.9 µM | actives 72% (n = 1,100);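 active = mean inhibition across replicates above the hit cutoff set in the primary screen, cut at about 26% in these data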;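 also: blocked labeling of the enzyme by serine hydrolase FP-Rh probe lowers polarization; 0% = enzyme with DMSO and 100% = wells lacking LYPLA2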
PAD4 FP conf – human PAD4 inhibitors, confirmation, biochemical, fluorescence polarization | shares compounds with PAD4 inh | recombinant PAD4, RCA probe fluorescence polarization | inhibition, % at 6.36 µM | actives 28% (n = 1,200) | AID 488796, 2010;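 active = mean inhibition across replicates above the hit cutoff set by the earlier primary screen, cut at about 15% in these data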;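 also: inhibitors block active-site labeling by the probe so polarization falls; 0% = PAD4 with probe and DMSO and 100% = probe without PAD4 enzyme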
Numbers without * were called inactive; / = no result given. Compounds with a hit are over-represented: about 1.8% of the library has one in this group of screens.

SMILES	Fam108B inh	GSTO1 inh	PAD4 inh	LYPLA1 counter	LYPLA2 inh	PME-1 primary	PAD4 FP conf	others
CC1CCC(C(=O)NC(C(=O)N2CCC3(CC2)OCCO3)C(C)C)CC1 (configuration not stated)	1.5	-5.0	-6.4	-3.3	1.4	-4.1	/
CC[C@H](C)/C=C(C)/C=C/C1=CC2=C(Cl)C(=O)[C@@](C)(OC(C)=O)C(=O)C2=CO1	12.2	35.8*	9.2	0.6	10.1	0.8	/
O=C1C(=O)c2cccc3cccc1c23	2.4	37.6*	-6.7	-3.3	3.8	9.5	/
O=C(/C=C/c1ccc(Br)cc1)NC(=S)N1C[C@H]2C[C@H](C1)c1cccc(=O)n1C2	-2.3	-3.7	-2.1	0.9	2.3	-6.1	/
CCOC(=O)c1c(NC(=O)c2c(N)n(CCCOC)c3nc4ccccc4nc23)sc2c1CCCC2	1.0	-6.5	-5.0	6.4	1.4	2.6	/
CC1=Nc2ccccc2/C1=C/c1c(O)[nH]c(=O)[nH]c1=O	-1.0	7.9	-10.2	-1.4	5.2	-5.4	/
OCCNc1c2c(nc3ccccc13)CCCC2	-1.0	3.1	-4.5	-1.7	3.9	-12.5	/
CCCCn1c(NS(=O)(=O)c2ccc(C)cc2)c(C(=O)OCC)c2nc3ccccc3nc21	2.6	82.2*	66.2*	3.4	8.8	5.4	-2.6
Cc1ccc(Cn2nnnc2CN2CCC(n3nnc4cc(C)ccc43)CC2)cc1	-2.0	0.1	-4.0	-0.7	26.6*	-7.1	/	LYPLA2 conf=24.1
C=CCn1c(O)c(C(C)=Nc2ccc(N(C)C)cc2)c(=O)[nH]c1=O	-0.8	29.8	11.0	-4.3	-1.7	-1.5	/
C[CH2][Hg][S]c1ccccc1C(=O)O	-4.3	19.4	37.7*	1.3	3.9	-9.7	50.1*
O=C1C2(c3ccccc3)CN3CN(C2)CC1(c1ccccc1)C3	6.2	-1.0	0.3	4.0	0.5	-2.5	/
Cc1cc(OCC(=O)NC(Cc2ccc(Cl)cc2)C(=O)O)c2c3c(c(=O)oc2c1)CCC3 (configuration not stated)	-2.1	-45.0	2.8	-2.3	-0.4	4.6	/
COc1ccc(OC)c(N2C(=O)CC(=O)NC2=O)c1	-0.9	-3.7	-1.6	-0.5	8.4	-0.6	/
O=C(c1ccc(N2CC3CC(C2)c2cccc(=O)n2C3)c([N+](=O)[O-])c1)N1CCCCC1 (configuration not stated)	3.7	-1.7	-1.8	1.3	-1.5	5.2	/
CN1CCN(c2ccc([N+](=O)[O-])c3no[n+]([O-])c23)CC1	-22.5	46.7*	-10.2	-15.8	-29.1	-28.5	/
COC(=O)C1=C(c2ccc(F)cc2OCc2ccccc2)C[C@@H]2CC[C@H]1N2C(=O)N1CCC(O)(c2ccc(Cl)cc2)CC1	/	/	6.7	/	/	/	/
C=CCn1c(O)c(C(C)=Nc2ccc(N(CC)CC)cc2)c(=O)[nH]c1=O	0.5	14.1	18.8*	0.3	2.4	2.9	-6.9
Cc1ccc(Cn2nnnc2CN2CCC(n3nnc4cc(C(F)(F)F)ccc43)CC2)cc1	2.7	-7.6	1.0	-1.4	15.2	-1.4	/
CC(=NCCc1c[nH]c2ccccc12)c1c(O)n(Cc2ccccc2)c(=O)[nH]c1=O	-1.9	-6.5	1.3	-2.2	30.8*	5.1	/	LYPLA2 conf=27.4*
CCN(CC)C(=O)c1ccc(NC(=O)COc2ccc(-c3nn(C)c(=O)c4ccccc34)cc2)cc1	3.0	-12.6	-6.8	12.5	31.7*	-0.4	/	LYPLA2 conf=31.4*
C[n+]1c(-c2ccccc2)sc2ccccc21	-0.5	2.6	14.8*	2.8	1.8	3.2	6.2
CC(=O)c1ccc2c(c1)C1C(Cl)C(Sc3ccccc3[N+](=O)[O-])CC1C(c1ccccc1[N+](=O)[O-])N2 (configuration not stated)	0.8	-8.2	-4.2	-16.0	-13.0	85.8*	/
CP(=O)(Nc1ccccc1)C(Cl)(Cl)Cl (configuration not stated)	4.3	4.5	-2.3	5.2	8.9	4.6	/
NP(=O)(OCCCCc1ccccc1)Oc1ccccc1Cl (configuration not stated)	-3.1	5.7	6.2	19.2*	25.1	41.4*	/	LYPLA1 confirm=9.0
O=S(=O)(c1ccc(F)cc1)N1CCCC1c1cccnc1 (configuration not stated)	-1.2	4.8	3.8	-2.5	1.7	2.0	/
N/C(=N\N=C\c1ccc(O)cc1O)N[N+](=O)[O-]	2.0	11.4	-0.6	0.2	-1.4	3.1	/
COc1ccccc1/C=N/N=C(/N)N[N+](=O)[O-]	2.4	1.1	15.6*	-1.3	2.1	-3.9	5.4
